Bioassay records from PubChem.
This is a sample that favours compounds with a hit; in the whole collection about 12% have one here.
BAZ2B block: qHTS Assay for Inhibitors of BAZ2B; Bromodomain adjacent to zinc finger domain protein 2B (Homo sapiens), Q9UIF8; AlphaScreen BAZ2B-H3K14Ac peptide displacement; Potency, µM (doses to about 114 µM), for inactives: at the highest dose activity change, negative = inhibition, actives largely listed as inhibitors; 360,000 compounds, 4.4% hits; AID 504333, 2011; also: % is scaled to controls: 0 for no effect and ±100 for the full control effect; nearly all actives have a fitted effect of over 60% in size
Target sequence (Q9UIF8 whole entry, looked up, the tested form may be a part): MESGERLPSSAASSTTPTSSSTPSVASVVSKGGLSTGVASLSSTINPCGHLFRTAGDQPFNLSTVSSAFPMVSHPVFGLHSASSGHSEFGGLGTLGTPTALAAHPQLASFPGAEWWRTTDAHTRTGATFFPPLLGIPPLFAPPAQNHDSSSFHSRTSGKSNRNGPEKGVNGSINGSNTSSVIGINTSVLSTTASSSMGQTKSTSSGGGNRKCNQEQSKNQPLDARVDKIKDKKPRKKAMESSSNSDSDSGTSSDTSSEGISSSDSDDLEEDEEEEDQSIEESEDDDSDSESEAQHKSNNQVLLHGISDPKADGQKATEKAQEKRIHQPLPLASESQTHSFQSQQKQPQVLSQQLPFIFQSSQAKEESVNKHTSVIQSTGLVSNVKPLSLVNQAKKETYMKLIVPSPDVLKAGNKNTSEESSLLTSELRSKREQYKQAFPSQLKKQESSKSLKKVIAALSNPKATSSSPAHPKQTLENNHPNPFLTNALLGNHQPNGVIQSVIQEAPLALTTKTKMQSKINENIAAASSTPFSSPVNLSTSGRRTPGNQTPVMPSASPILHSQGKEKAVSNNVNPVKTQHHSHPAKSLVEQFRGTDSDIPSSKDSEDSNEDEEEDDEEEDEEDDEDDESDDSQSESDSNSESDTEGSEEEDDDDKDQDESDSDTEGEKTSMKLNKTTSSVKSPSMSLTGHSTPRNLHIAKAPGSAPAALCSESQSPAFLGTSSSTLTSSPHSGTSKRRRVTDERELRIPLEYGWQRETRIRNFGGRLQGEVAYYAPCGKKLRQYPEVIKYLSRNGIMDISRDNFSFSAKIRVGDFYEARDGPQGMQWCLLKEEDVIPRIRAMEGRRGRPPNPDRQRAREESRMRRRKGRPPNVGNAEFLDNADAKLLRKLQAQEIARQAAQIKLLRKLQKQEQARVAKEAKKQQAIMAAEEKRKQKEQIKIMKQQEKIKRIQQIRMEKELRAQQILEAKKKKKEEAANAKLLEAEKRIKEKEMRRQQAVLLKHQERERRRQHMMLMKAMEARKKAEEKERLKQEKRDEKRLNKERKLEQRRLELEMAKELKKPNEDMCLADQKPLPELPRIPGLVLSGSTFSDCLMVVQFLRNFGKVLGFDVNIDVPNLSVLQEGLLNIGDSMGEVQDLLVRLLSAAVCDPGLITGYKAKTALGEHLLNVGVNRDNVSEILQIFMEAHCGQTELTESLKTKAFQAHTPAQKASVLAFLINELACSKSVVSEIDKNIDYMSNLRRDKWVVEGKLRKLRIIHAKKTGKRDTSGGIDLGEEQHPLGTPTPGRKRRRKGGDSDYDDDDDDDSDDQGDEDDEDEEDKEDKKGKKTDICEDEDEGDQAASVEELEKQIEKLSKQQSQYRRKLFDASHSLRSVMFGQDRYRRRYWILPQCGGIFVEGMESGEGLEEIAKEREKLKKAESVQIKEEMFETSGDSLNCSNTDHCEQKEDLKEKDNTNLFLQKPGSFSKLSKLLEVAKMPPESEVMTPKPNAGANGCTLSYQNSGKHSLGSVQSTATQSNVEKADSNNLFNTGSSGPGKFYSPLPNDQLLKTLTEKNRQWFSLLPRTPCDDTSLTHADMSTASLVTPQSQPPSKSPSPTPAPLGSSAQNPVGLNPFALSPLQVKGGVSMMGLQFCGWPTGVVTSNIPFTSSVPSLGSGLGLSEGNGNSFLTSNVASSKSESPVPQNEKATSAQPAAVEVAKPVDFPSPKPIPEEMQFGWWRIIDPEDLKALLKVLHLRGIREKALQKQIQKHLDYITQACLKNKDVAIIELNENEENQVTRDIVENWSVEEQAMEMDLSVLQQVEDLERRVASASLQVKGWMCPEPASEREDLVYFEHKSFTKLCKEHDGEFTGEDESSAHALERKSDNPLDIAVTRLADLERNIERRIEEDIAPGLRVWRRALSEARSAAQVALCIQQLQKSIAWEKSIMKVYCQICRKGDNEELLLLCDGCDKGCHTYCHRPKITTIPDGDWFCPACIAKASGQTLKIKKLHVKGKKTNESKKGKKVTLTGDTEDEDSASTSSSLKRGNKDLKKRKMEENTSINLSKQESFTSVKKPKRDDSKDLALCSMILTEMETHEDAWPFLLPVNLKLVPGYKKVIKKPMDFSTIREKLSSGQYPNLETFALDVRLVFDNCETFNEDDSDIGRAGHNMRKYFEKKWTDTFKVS
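Protein-peptide AlphaScreen: BAZ2B 50 nM, b-H3K14Ac 50 nM, 1x PBS pH 7.4 + 0.01% Tween-20. Preincubation 30 min RT; cpd 30 min RT (top 110 uM); beads 20 min RT, light-protected.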
TDP1 inh: qHTS Assay for Inhibitors of Tyrosyl-DNA Phosphodiesterase (TDP1) | Tyrosyl-DNA phosphodiesterase 1 (Homo sapiens), Q9NUW8 | recombinant TDP1, AlphaScreen DNA substrate cleavage | Potency, µM (top dose mostly 130 µM), for inactives: top-dose activity change, negative = inhibition, actives largely listed as inhibitors | 350,000 compounds, 0.28% hits | AID 485290, 2010; also: % is scaled to controls: 0 for no effect and ±100 for the full control effect; nearly all actives have a fitted effect of over 40% in size
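Recombinant E. coli-expressed Tdp1 (1 nM) preincubated with compound 15 min at RT, then 5'-biotin/3'-phosphotyrosine-FITC DNA substrate (15 nM) added for 5 min. AlphaScreen beads (10 ug/ml) added, 10 min RT; tyrosine-FITC cleavage read as signal loss.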
Sfp inh: qHTS Assay for Inhibitors of Bacillus subtilis Sfp phosphopantetheinyl transferase (PPTase) | Biochemical Sfp PPTase activity, qHTS | Potency, µM, for the others: largest response in the series, negative = inhibition, usual class: inhibitors | 4'-phosphopantetheinyl transferase ffp (Bacillus subtilis), Q9F4F7 | AID 1490, 2009 | 310,000 compounds, 3.5% hits;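 also: the enzyme is Sfp with the accession as filed and its product quenches rhodamine fluorescence; 0% = enzyme reaction without inhibitor and -100% = no enzyme wells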
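Fluorescence-quenching assay with 15 nM Sfp, 5 uM rhodamine-CoA and 12.5 uM BHQ-2-labelled ybbR peptide in pH 7.6 Hepes/MgCl2 buffer. Enzyme was pre-incubated with compound for 15 min at room temperature. Rate was taken from the 30-min fluorescence change (525/598 nm).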
G9a inh: qHTS Assay for Inhibitors of Histone Lysine Methyltransferase G9a; Histone-lysine N-methyltransferase EHMT2 (Homo sapiens), Q96KQ7; G9a H3K9 monomethylation, AlphaScreen, 2 h; Potency, µM (series often up to 102 µM), without a hit: at the top dose activity, negative = inhibition, actives largely listed as inhibitors; 350,000 compounds, 8.8% hits; AID 504332, 2011; also: % is scaled to controls: 0 for no effect and ±100 for the full control effect; nearly all actives have a fitted effect of over 75% in size
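Using a bead-based AlphaScreen, monomethylated H3K9 product from 2 h room-temperature reactions (G9a 20 nM, peptide 500 nM, SAM 20 uM) was detected with 0.5 ug/mL rabbit anti-H3K9me1 antibody.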
HP1b binding inh: HTS for Inhibitors of HP1-beta Chromodomain Interactions with Methylated Histone Tails. AlphaScreen HP1-beta / biotin-H3K9me3 peptide binding. Potency, µM (highest dose often 114 µM), for the others: at the top dose activity change, negative = inhibition, usual class: inhibitors. 390,000 compounds, 0.56% hits; also: nearly all actives have a fitted effect of over 70% in size
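HP1-beta protein (50 nM final) preincubated 30 min at room temperature with biotinylated H3(1-18)K9me3 peptide (50 nM) in PBS pH 7.4, 0.01% Tween-20, then compound added for 30 min. AlphaScreen streptavidin donor/nickel chelate acceptor beads (10 ug/mL final), 30 min dark, luminescence read.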
JMJD2A Tudor inh: qHTS Assay for Inhibitors of JMJD2A-Tudor Domain. Lysine-specific demethylase 4A (Homo sapiens), O75164. Potency, µM (series often up to 114 µM), without a hit: top-dose activity change, negative = inhibition, hits mostly inhibitors. 390,000 compounds, 4.4% hits. AlphaScreen JMJD2A-Tudor / H3K4me3 peptide binding; also: % is scaled to controls: 0 for no effect and ±100 for the full control effect; nearly all actives have a fitted effect of over 50% in size
Numbers without * were called inactive; ? = inconclusive; · = not tested or not shown; [ ] = dose if it differs, or a comment. Calls follow the shape of the dose curve; as a rule, active = well fitted curve in the direction sought with a large enough effect; inconclusive = small, poorly fitted or top-dose-only effect, or another doubt; inactive = no such curve, though single readings can be large; an effect the other way counts as inactive or inconclusive. Potency is read from the fitted curve at half-maximal effect.

SMILES | BAZ2B block | TDP1 inh | Sfp inh | G9a inh | HP1b binding inh | JMJD2A Tudor inh
Cc1n[nH]c(=O)c2c(NC(=O)CSc3nnc(-c4ccco4)n3C)oc(C)c12 | -0.7% | 1.4% | · | ? | 44.5% | -12.3%
O=C(CN1C(=O)NC2(CCCC2)C1=O)N1CCCSC1=Nc1ccccc1 | -1.6% | 4.0% | · | -32.3% | 28.4% | -12.8%
O=C(CCc1ccccc1)N=C1SC2CS(=O)(=O)CC2N1Cc1ccc(F)cc1 (centres undefined) | -19.6% | 2.9% | 14.9% | -22.9% | 20.1% | -6.2%
COC(=O)COc1ccc(-c2nccc(-c3ccc(Br)cc3)n2)cc1 | 4.1% | · | 16.8% | 6.3% | 9.5% | 15.8µM*
Cc1nn(C)cc1C(=O)Nc1ccc2c(c1)OCCO2 | 3.4% | 10.3%[0.0935 µM] | 50.1µM* | 31.6µM* | -5.0% | -10.3%
CN1c2ccccc2C(C)(C)C12CCCC(=O)N2 (centres undefined) | 50.1µM* | 9.5% | -29.5% | 8.91µM* | 44.7% | ?
Cc1ccc(S(=O)(=O)N/N=C/c2ccc3nccnc3c2)cc1 | -16.9% | · | 3.1% | 3.16µM* | 50.5% | -17.6%[11.4 µM]
COC(=O)/C=C/c1c(C)nc(NCc2ccccc2)nc1Cl | ? | · | 0.2% | 50.1µM* | 3.4% | -24.7%
Cc1cccc(C(C(N)=O)c2ncc(C(F)(F)F)cc2Cl)c1 (centres undefined) | -7.3% | 3.7% | 20.8% | 2.5% | 32.9% | 0.7%
COc1cc(/C=N/NC(=O)/C(=C\c2ccc([N+](=O)[O-])cc2)NC(=O)c2ccccc2)cc(OC)c1O | -37.1% | 6.6% | -17.2% | 44.7µM* | 2.4% | ?
Cc1ccc(NC(=O)CNC(=O)c2ccc(OC(F)F)cc2)cc1S(=O)(=O)N1CCCCCC1 | · | · | · | · | 25.1% | -11.0%
O=C(CNC(=O)c1ccc(Cl)cc1)Nc1ccc(S(=O)(=O)Nc2ncccn2)cc1 | ? | 0.0% | -4.8% | 22.4µM* | 22.7% | -4.8%
COc1ccc(NC(=S)NCc2ccco2)cc1 | -30.5% | 5.7% | 3.5% | · | 23.7% | -9.7%
COc1cc(C2Nc3ccccc3-c3nnc(SCc4ccc(C)cc4)nc3O2)cc(OC)c1O (centres undefined) | ? | · | · | 7.08µM* | 13.3% | ?
Cc1ccc(NC(=O)C(C)SCc2ccccc2)cc1 (centres undefined) | 5.6% | 2.7% | -1.1% | 11.7% | 46.0% | 2.6%
COC(=O)c1ccc(NC(=O)CN2C(=O)CSC2=O)cc1 | 23.0% | 9.1% | -7.9% | 0.1%[12.7 µM] | 4.7% | -8.3%
Cc1ccc(S(=O)(=O)N2CCN(C(=O)/C=C/c3ccco3)CC2)cc1 | 50.1µM* | 2.6% | ? | 44.7µM* | ? | 79.4µM*
CC1CCN(S(=O)(=O)c2csc(C(N)=O)c2)CC1 | ? | 5.1% | · | -1.5%[59 µM] | -1.3% | -13.9%
COc1cc(-c2nc(-c3ccccc3)c(-c3cccs3)[nH]2)cc(OC)c1OC | 0.7% | 2.0% | 8.2% | 23.6%[12.7 µM] | 20.6% | -17.9%
O=c1oc2ccccc2cc1-c1nc(-c2cccs2)no1 | 7.0% | -4.7% | · | -3.2%[59 µM] | 41.6% | 9.6%
O=C(CSc1nncn1-c1cccnc1)Nc1cccc([N+](=O)[O-])c1 | -14.5% | 3.5% | -3.7% | -5.1% | 22.4% | 1.1%
COc1ccccc1-c1cncnc1NCc1cnc(C)cn1 | · | · | 79.4µM* | 24.8%[0.501 µM] | · | ·
CC1CCN(C(=O)COC(=O)c2ccc3c(c2)C(=O)N(Cc2ccco2)C3=O)CC1 | -12.9% | 2.2% | · | 56.2µM* | 28.3% | -13.9%
